PubChem BioAssay AID1159580 (chemical genetic matrix, 2015)
Values joined by “and” are separate entries in the source; they are usually repeats but may differ in a detail not shown here. Equal entries are not always repeated. The campaign covered roughly 5,500 compounds. About 2,000 (36%) were called active. Roughly 18% stayed inconclusive and do not appear here. No stated cut-off is given here; in the data, active means normalized growth mostly below about 0.91 (no sharp cut-off); inconclusive means no clear call, values can overlap the other calls; inactive means mostly above about 0.92. The list shows a part of the results.

Assay: chemical genetic growth profiling, strain panel (AID 1159580);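 further: tested at 20 µM; growth read once vehicle control cultures reached saturation at 30 °C; 1 = growth at the plate median or of vehicle wells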
Conditions: S. cerevisiae deletion strains, growth OD

Measured: normalized growth

c1ccc([C@H]2CN3CCSC3=N2)cc1
inactive: locus YAL013W, strain DEP1, stronger effect = lower value 1.01 | locus YAL021C, strain ccr4, stronger effect = lower value 1.01 | locus YAL026C, strain drs2, stronger effect = lower value 1.01 | locus YAL030W, strain snc1, stronger effect = lower value 1.01 | locus YBL061C, strain skt5, stronger effect = lower value 1.01 | locus YBR009C, strain hhf1, stronger effect = lower value 1.01 | locus YBR021W, strain FUR4, stronger effect = lower value 0.956 | locus YBR023C, strain chs3, stronger effect = lower value 1.01 | locus YBR171W, strain sec66, stronger effect = lower value 1.02 | locus YBR229C, strain ROT2, stronger effect = lower value 1.01 | locus YBR231C, strain swc5, stronger effect = lower value 1 | locus YBR279W, strain paf1, stronger effect = lower value 1.02 | locus YCL011C, strain gbp2, stronger effect = lower value 1.01 | locus YCL016C, strain dcc1, stronger effect = lower value 1.01 | locus YCL029C, strain bik1, stronger effect = lower value 1.01 | locus YCL061C, strain MRC1, stronger effect = lower value 0.996 | locus YCL069W, strain vba3, stronger effect = lower value 1 | locus YCR088W, strain abp1, stronger effect = lower value 1 | locus YDL005C, strain med2, stronger effect = lower value 0.976 | locus YDL035C, strain GPR1, stronger effect = lower value 1.01 | locus YDL040C, strain nat1, stronger effect = lower value 1.01 | locus YDL074C, strain BRE1, stronger effect = lower value 1 | locus YDL101C, strain DUN1, stronger effect = lower value 1 | locus YDL134C, strain PPH21, stronger effect = lower value 1.01 | locus YDL185W, strain tfp1, stronger effect = lower value 1.02 | locus YDL192W, strain arf1, stronger effect = lower value 1 | locus YDR001C, strain nth1, stronger effect = lower value 0.995 | locus YDR069C, strain doa4, stronger effect = lower value 0.996 | locus YDR101C, strain arx1, stronger effect = lower value 1 | locus YDR137W, strain rgp1, stronger effect = lower value 1.04 | locus YDR150W, strain NUM1, stronger effect = lower value 1.01 | locus YDR159W, strain sac3, stronger effect = lower value 0.944 | locus YDR162C, strain NBP2, stronger effect = lower value 0.999 | locus YDR195W, strain ref2 1 | locus YDR297W, strain sur2, stronger effect = lower value 1.01 | locus YDR318W, strain mcm21, stronger effect = lower value 0.993 | locus YDR334W, strain swr1, stronger effect = lower value 0.984 | locus YDR335W, strain msn5, stronger effect = lower value 0.987 | locus YDR388W, stronger effect = lower value 1.01 | locus YDR392W, strain spt3, stronger effect = lower value 1.01 | locus YDR502C, strain sam2, stronger effect = lower value 0.993 | locus YEL003W, strain gim4, stronger effect = lower value 1.01 | locus YEL037C, strain rad23, stronger effect = lower value 1 | locus YEL061C, strain CIN8 (second series), stronger effect = lower value 0.996 | locus YEL061C, strain CIN8, stronger effect = lower value 1 | locus YER015W, strain faa2, stronger effect = lower value 1.01 | locus YER016W, strain bim1, stronger effect = lower value 1.01 | locus YER110C, stronger effect = lower value 1.02 | locus YER111C, strain swi4, stronger effect = lower value 1.01 | locus YER155C, strain BEM2 (second series), stronger effect = lower value 1.01 | locus YER155C, strain BEM2, stronger effect = lower value 0.999 | locus YER167W, strain BCK2, stronger effect = lower value 1.01 | locus YFR010W, strain ubp6, stronger effect = lower value 0.981 | locus YGL078C, strain dbp3, stronger effect = lower value 1 | locus YGL086W, strain mad1, stronger effect = lower value 1.01 | locus YGL167C, strain pmr1, stronger effect = lower value 1 | locus YGL173C, strain kem1, stronger effect = lower value 1.01 | locus YGL227W, strain vid30, stronger effect = lower value 1.02 | locus YGL240W, strain doc1, stronger effect = lower value 1 | locus YGL248W, strain PDE1, stronger effect = lower value 1 | locus YGL253W, strain hxk2, stronger effect = lower value 1.01 | locus YGR078C, strain PAC10, stronger effect = lower value 1 | locus YGR135W, strain pre9, stronger effect = lower value 0.988 | locus YGR229C, strain SMI1, stronger effect = lower value 0.994 | locus YGR252W, strain gcn5, stronger effect = lower value 1.02 | locus YHR013C, strain ard1, stronger effect = lower value 1.02 | locus YHR027C, strain rpn1, stronger effect = lower value 1.01 | locus YHR030C, strain SLT2, stronger effect = lower value 1.01 | locus YHR079C, strain IRE1 (second series), stronger effect = lower value 1 | locus YHR079C, strain IRE1, stronger effect = lower value 1.03 | locus YHR094C, strain hxt1, stronger effect = lower value 1 | locus YHR129C, strain ARP1, stronger effect = lower value 1.03 | locus YHR142W, strain chs7, stronger effect = lower value 1.05 | locus YHR200W, strain rpn10, stronger effect = lower value 1 | locus YIL066C, strain RNR3, stronger effect = lower value 1.02 | locus YIL073C, strain SPO22, stronger effect = lower value 1.05 | locus YIL125W, strain kgd1, stronger effect = lower value 1.01 | locus YIR030C, strain dcg1, stronger effect = lower value 1.01 | locus YJL092W, strain hpr5, stronger effect = lower value 1 | locus YJL095W, strain BCK1 (second series), stronger effect = lower value 1.01 | locus YJL095W, strain BCK1, stronger effect = lower value 1.01 and 1.05 | locus YJL115W, strain asf1, stronger effect = lower value 0.997 | locus YJL129C, strain trk1, stronger effect = lower value 1.02 | locus YJL134W, strain LCB3, stronger effect = lower value 1.01 | locus YJL154C, strain vps35, stronger effect = lower value 1.01 | locus YJL164C, strain tpk1, stronger effect = lower value 0.983 | locus YJL166W, strain qcr8, stronger effect = lower value 1.01 | locus YJL168C, strain set2, stronger effect = lower value 1.01 | locus YJL187C, strain SWE1 (second series), stronger effect = lower value 1.01 | locus YJL187C, strain SWE1, stronger effect = lower value 1 | locus YJR043C, strain POL32, stronger effect = lower value 1.02 | locus YJR066W, strain TOR1, stronger effect = lower value 0.976
